Compounds with a hit are over-represented: about 6.2% of the library has one in this group of screens.
LASV entry inh – qHTS for Inhibitors of binding or entry into cells for Lassa Virus. AID 540256, 2011. Potency, µM (series often up to 37.9 µM), inactives show at the highest dose activity change, negative = inhibition, usual class: inhibitors. Lassa virus pseudotype entry inhibition, cell reporter. 1.2% of 300,000 active; calls by dose curve; tested in HEK293 cells; also: potency is read from the fitted curve at half-maximal effect; nearly all actives have a fitted effect of over 50% in size
FMDV inh – High Throughput Screening for Foot and Mouth Disease Virus Antivirals; FMDV antiviral cell-based qHTS; Potency, µM (top dose mostly 57.9 µM), inactives show at the top dose activity change, negative = inhibition, usual class: inhibitors; 1.2% of 410,000 active; calls by dose curve; tested in HEK293T cells; also: read-out not given here; potency is read from the fitted curve at half-maximal effect; nearly all actives have a fitted effect of over 45% in size
Marburg entry inh – qHTS for inhibitors of binding or entry into cells for Marburg Virus; Marburg virus pseudotyped entry inhibition, cell reporter; 1.8% of 300,000 active; Potency, µM (doses to about 37.8 µM), for the others: at the top dose activity change, negative = inhibition, hits mostly inhibitors; calls by dose curve; tested in HEK293 cells; also: potency is read from the fitted curve at half-maximal effect
HCMV antiviral – qHTS Assay for inhibitors of the human cytomegalovirus (HCMV); 4.5% of 410,000 active; HFF cells, HCMV-luciferase reporter, 72 h; stronger effect = lower value; activity change, negative = inhibition, % at 57.5 µM; in the data active = activity change below about -60%; inconclusive = no clear call, values can overlap the other calls; inactive = above about -39%
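After 16 h attachment at 37C, HFF cells received test compound and HCMV-luciferase (1 PFU/cell); reporter luminescence read 72 h later, data normalized against buffer-only and known inhibitor Salinomycin.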
An asterisk follows results filed as active; ? = inconclusive; · = no result given; [ ] = another dose, or the depositor's remark. % is scaled to controls: 0 for no effect and ±100 for the full control effect.

SMILES	LASV entry inh	FMDV inh	Marburg entry inh	HCMV antiviral
C=C(C)CCN1C(=O)NC(c2ccccc2)C(C(C)=O)=C1C (stereo unspecified)	?	·	7.2%[14.2 µM]	·
CCOc1ccc(CN2CCOc3ccc(C(O)c4cccnc4)cc3C2)cc1 (stereo unspecified)	·	-29.1%	·	·
C[C@]12CCC(=O)C=C1CCC1C2C(O)C[C@]2(C)C1CC[C@]2(O)C(=O)COC(=O)CCC(=O)O (stereo partly specified)	·	-5.2%	·	·
NC(=S)NN=Cc1nccc2c(C(F)(F)F)cccc12	·	-11.3%	·	-73.8*
O=C(O)CCN1C(=O)/C(=C/c2cn(-c3ccccc3)nc2-c2cccs2)SC1=S	-4.0%[46.1 µM]	0.0%	?	-61.2*
Cc1nc2c3cc(F)ccc3n(CCN3CCCCC3)c2s1	-28.8%[46.1 µM]	-22.1%	7.08µM*	34.9
CCOc1ccccc1NC(=O)N1CCN(C)c2ncccc21	-6.5%[46.1 µM]	?	-16.5%[46.1 µM]	-30.9
O=c1oc2ccccc2c(O)c1[C@H]1c2ccc(O)cc2Oc2c1c(=O)oc1ccccc21	·	?	·	-92.9*
O=C(CN1C(=O)c2ccccc2S1(=O)=O)NC(Nc1ccccc1F)C(Cl)(Cl)Cl (stereo unspecified)	5.1%	-5.1%	-7.7%	-104.7*
C/C(N)=C(/C#N)C(=O)COC(=O)Cc1coc2ccc3ccccc3c12	-7.5%	4.9%	?	-68.3*
Cc1ccc(S(=O)(=O)N(Cc2ccccc2)c2ccccc2C(=O)Nc2ccccc2C(=O)NCc2ccco2)cc1	-2.7%	13.3%	16.4µM*	?
CC(=O)N1CCC[C@@]2(CCN(Cc3ccccc3)C2)C1	·	-5.4%	·	·
COc1ccc(CNC(=O)Cn2nc(C(F)(F)F)c(Br)c2C)cc1	·	-15.0%	·	-6.0
COc1ccccc1CCn1cnc(-c2ccc(Cl)cc2)c1CC(C)C	·	·	·	-25.2
Cc1nn2c(=O)cc(COC(=O)c3cccs3)nc2s1	?	55.0%	·	-1.7
O=C(Cc1c[nH]c2ccccc12)N/N=C/c1ccccc1O	·	78.7%	·	-26.5
COc1ccc(S(=O)(=O)N2CCCC(C(=O)Nc3cccnc3)C2)cc1Cl (stereo unspecified)	-6.7%	25.1µM*	?	?
COc1ccc(NC(=O)CCS(=O)(=O)c2ccc3nc(C)sc3c2)cc1Cl	16.0%[46.1 µM]	-23.2%	·	-14.8
CC[Se]CC[C@@H](N)C(=O)O	·	·	-8.1%	·
COc1ccc(OC)c(C(=O)COC(=O)c2c(OC)cccc2OC)c1	-5.5%	11.3%	-13.6%	116.4
CC(C)CCNC(=O)c1cc(-c2cccnc2)nc2ccc(S(=O)(=O)N3CCC(C)CC3)cc12	15.0%[46.1 µM]	6.4%	·	32.7
CCSc1nn(CC(=O)Nc2ccc(C(=O)OC)cc2)c(N)c1S(=O)(=O)c1ccc(C)cc1	?	4.1%	·	4.3
CCCOc1ccc(CN(C(=O)c2cc(=O)c3ccc(C)cc3o2)C2CCS(=O)(=O)C2)cc1 (stereo unspecified)	?	-22.1%	?	-4.8
O=C(O)c1ccc(N/N=C/c2ccc(C(F)(F)F)cc2)cc1	1.26µM*	?	1.58µM*	-30.5
CC1=C(C#N)C(=O)NC(=O)/C1=C\c1ccc(-c2cc(C)c(C)cc2[N+](=O)[O-])o1	26.8%	?	27.6%	25.1
SMILES	LASV entry inh	FMDV inh	Marburg entry inh	HCMV antiviral
Cc1ccc(S(=O)(=O)N2CCCc3ccccc32)cc1	·	3.9%	·	-15.6
CCN(CC)C(=O)c1sc2c(c1C)c(=O)n(CCc1ccccc1)c(=O)n2Cc1ccc(C)cc1	-24.5%[46.1 µM]	?	·	-20.2
CC(=O)N1CCC[C@H]1C(=O)NCC1Cc2cc(-c3cccc(OC(F)(F)F)c3)ccc2O1 (stereo partly specified)	·	-7.3%	·	·
COc1cccc(/C=N/NC(=O)c2ccc3nc[nH]c3c2)c1O	·	9.3%	·	0.0
COc1ccc(C(C[N+](=O)[O-])c2c(C)[nH]n(-c3ccccc3)c2=O)cc1 (stereo unspecified)	3.8%	-1.2%	-10.4%[46.1 µM]	-102.5*
COc1ccccc1C(=O)NCCC(=O)N1CCN(S(=O)(=O)c2ccc(Cl)cc2)CC1	·	-19.7%	·	0.0
COc1ccc(CNC(=O)CCc2c(C)c3cc4c(C)coc4c(C)c3oc2=O)cc1OC	7.0%[46.1 µM]	-9.8%	3.0%[46.1 µM]	-34.4
O=C(NCC1CC1)c1ccc2sc([C@H]3C[C@H](O)[C@@H](CO)O3)nc2c1	·	-1.5%	·	-102.0*
CCN(CC)CCn1c2c(c(SCC(=O)Nc3nc(C)cs3)nc1=O)CCCC2	3.5%	-13.4%	?	-80.3*
O=C1C2C(c3ccccc3)CC=CC2[C@H](c2ccc(C(F)(F)F)cc2)N1Cc1ccccc1 (stereo partly specified)	·	0.0%	·	-84.5*
Cc1cnc(C)c(Nc2nc(C(N)Cc3ccc(C(F)(F)F)cc3)cs2)n1 (stereo unspecified)	·	-27.0%	·	-25.3
Cc1cccc(NC(=S)NC(C)(C)CC(C)(C)C)c1	-14.0%[46.1 µM]	-17.6%	?	-64.5*
CCn1cnc2sc(C(=O)N(Cc3ccc(N(C)C)cc3)Cc3ccco3)c(C)c2c1=O	?	-17.4%	5.01µM*	-17.5
CCOC(=O)Oc1c(OC)cc(C(=O)O[C@@H]2C[C@@H]3CN4CCc5c([nH]c6cc(OC)ccc56)[C@H]4C[C@@H]3[C@H](C(=O)OC)[C@H]2OC)cc1OC	·	0.0%	·	-67.6*
COc1cc(Cn2c3ccc(NC(=O)CCc4ccccc4)cc3c(=O)n2C)ccc1F	·	-23.5%	·	-19.4
CC(C)(C)c1ccc(C(=O)O/N=C(\N)c2ccccc2)cc1	·	0.708µM*	·	-93.9*
Cc1nc(S/C(C(=O)O)=C2/C(=O)Nc3ccccc32)n[nH]1	·	2.51µM*	·	32.3
CC(=O)Nc1ccccc1NC(=O)c1ccc(C)cc1C	-3.6%	-1.8%	?	-62.6*
COCOc1ccc(Br)cc1C(=O)C=Cc1ccc2c(c1)OCO2	·	·	5.6%[14.2 µM]	·
OC(COC(c1ccccc1)c1ccccc1)CN1CCc2ccccc2C1 (stereo unspecified)	-37.9%[46.1 µM]	-13.3%	?	38.4
O=C(OCc1cn([C@@H]2C[C@H](c3ccccc3)N(CC3CCCCC3)C[C@@H]2O)nn1)c1ccccc1	-8.6%[46.1 µM]	·	·	·
COc1cc(NCCCC(C)N)c2ncccc2c1 (stereo unspecified)	?	-18.5%	3.55µM*	-106.8*
C=CCN1C(=O)CC[C@@]23C1=NC(C(=O)OC)=C(C(=O)OC)[C@@H]2N(CC#CC)c1ccccc13	·	·	-20.0%[14.2 µM]	·
CCOC(=O)c1c(C)n(-c2ccccc2)c2ccc(OC(=O)c3ccccc3NC(=O)C(C)C)cc12	-17.4%[46.1 µM]	31.6µM*	·	-0.5
COc1ccc2[nH]c(C(=O)N/N=C/c3ccc(O)cc3O)cc2c1	·	15.9%	·	-89.7*
S=c1[nH]nc(CN2CCCCC2)n1Cc1ccccc1	?	-13.2%	1.7%[46.1 µM]	-81.9*
CCOC(=O)C1(CCc2ccccc2)CCN(Cc2ccc(C(=O)OC)cc2)CC1	·	?	·	-10.4
Cc1ccc2c(c1)Cc1c(C(=O)NN3CCCCC3)nn(-c3ccc(Cl)cc3Cl)c1-2	·	0.0%	·	·
O=C(O)c1ccc(/C=N/Nc2ccc(F)cc2F)cc1	2.82µM*	-73.6%	14.1µM*	213.6
COc1ccc(CNC(=O)C2CCN(C(=O)c3ccc(F)cc3)CC2)cc1OC	·	-21.6%	·	-22.9
